HGIII-sPLA2 inh = Blocks human group III sPLA2 activity; inhibition, % at 12.2 µM; 370,000 compounds, 0.56% hits; QFRET BODIPY PC-A2 liposome hydrolysis, fluorescence;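 active = inhibition above mean plus 3 SD of compounds lying within the high and low control bounds, cut at about 19% in these data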
Cardio protect = modulators protecting cardiomyocytes from myocardial damage; 360,000 compounds, 0.63% hits; protection from H2O2 cell death, % at 20 µM; H9c2 cardiomyocytes, H2O2 injury protection, ATPLite, 2 h;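 active = compounds giving at least 50% protection of heart cells from peroxide-induced death in the single-dose screen, raw or plate-pattern-corrected value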
DAGLB inh = diacylglycerol lipase beta (human) inhibition; Q8NCG7; HEK293T DAGLB membrane lysate, EnzChek fluorogenic substrate; inhibition, % at 5.17 µM; 340,000 compounds, 0.059% hits; in the data active = inhibition above about 34%
Target sequence (Q8NCG7 whole entry, looked up): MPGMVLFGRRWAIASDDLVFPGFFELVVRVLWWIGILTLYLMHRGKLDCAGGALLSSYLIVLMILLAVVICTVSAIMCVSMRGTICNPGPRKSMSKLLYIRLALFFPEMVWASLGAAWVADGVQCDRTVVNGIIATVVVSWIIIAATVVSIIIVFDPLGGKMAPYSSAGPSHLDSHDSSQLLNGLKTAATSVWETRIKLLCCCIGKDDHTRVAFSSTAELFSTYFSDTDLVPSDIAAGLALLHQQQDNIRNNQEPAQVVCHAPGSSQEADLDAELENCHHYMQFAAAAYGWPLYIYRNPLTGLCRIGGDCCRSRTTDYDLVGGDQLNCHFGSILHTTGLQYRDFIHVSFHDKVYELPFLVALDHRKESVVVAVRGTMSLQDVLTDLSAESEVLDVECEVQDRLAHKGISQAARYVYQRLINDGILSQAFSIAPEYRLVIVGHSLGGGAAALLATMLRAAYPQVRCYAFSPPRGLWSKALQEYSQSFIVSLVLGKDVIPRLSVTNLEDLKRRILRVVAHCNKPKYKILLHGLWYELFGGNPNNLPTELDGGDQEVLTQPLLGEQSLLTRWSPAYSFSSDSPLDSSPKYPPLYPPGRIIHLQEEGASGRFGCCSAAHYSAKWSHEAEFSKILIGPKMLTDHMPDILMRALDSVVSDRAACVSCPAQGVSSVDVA
ABHD5 PLIN5 PPI = blocks binding of human ABHD5 to perilipin-5. Q00G26+Q8WTS1. Split G. princeps luciferase complementation, luminescence, 4 h. inhibition, % at 4 µM. 360,000 compounds, 0.78% hits. AID 602281;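 active = inhibition above the mean inhibition across every tested compound plus 3 SD, cut at about 22% in these data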
Rtt109 Vps75 = C. albicans Rtt109 histone acetyltransferase inhibition. Q5AAJ8. 330,000 compounds, 0.16% hits. inhibition, % at 34.9 µM. purified Rtt109/Vps75, ThioGlo CoA-SH fluorescence, 4 h;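 active = inhibition of at least 50% in every replicate; inconclusive = best replicate reaches 50% inhibition but some replicates fall short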
Myeloid diff 2 = compounds promoting myeloid differentiation; calls only at 10 µM; AID 624256; 360,000 compounds, 1% hits; ER-HoxA9 myeloid progenitors, lysozyme-GFP differentiation, flow cytometry;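 active = normalized GFP-positive differentiation at or above the plate's own cutoff, the solvent-only control mean plus 3 SD; inconclusive = no clear call, values can overlap the other calls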;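 note: cells exposed to compound for four days before flow analysis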
ABHD5 PLIN5 conf = ABHD5-PLIN5 interaction inhibition, confirmed; shares compounds with ABHD5 PLIN5 PPI; biochemical ABHD5-PLIN5 interaction, luminescence; inhibition, % at 4 µM; 2,200 compounds, 67% hits; in the data active = inhibition above about 23%
HNF4 split-luc = HNF4 split-luciferase signal hit, counter-screen; inhibition, % at 4 µM; AID 651674; shares compounds with ABHD5 PLIN5 PPI; 2,200 compounds, 77% hits; HNF4 dimerization, luminescence, biochemical;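 active = mean inhibition across replicate wells exceeding the computed hit threshold, cut at about 13% in these data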;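 note: light from luciferase halves that rejoin when HNF4 fusion proteins dimerize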
Of the large screens only hits and unclear results are named; the others gave an inactive call (follow-up assays come after a bar, where shown). Compounds with a hit are over-represented: about 2.9% of the library has one in this group of screens.

CC(C)n1c(=NC(=O)c2ccco2)c(C#N)cc2c(=O)n3ccccc3cc21	ABHD5 PLIN5 PPI 27.2 | ABHD5 PLIN5 conf 29.4 | HNF4 split-luc 53.9
CCOC(=O)c1cc2c(=O)n3ccccc3nc2n(Cc2ccco2)c1=NC(=O)c1ccccc1OC	ABHD5 PLIN5 PPI 44.3 | ABHD5 PLIN5 conf inactive | HNF4 split-luc 73.3
O=C(NC1CCCCC1)Oc1cc2oc(=O)sc2cc1Br	ABHD5 PLIN5 PPI 42.5, Rtt109 Vps75 59.4 | ABHD5 PLIN5 conf inactive | HNF4 split-luc 41.9
CC(C)(C)c1ccc(CNC(=O)C2CCCN2C(=O)Nc2ccccc2)cc1 (stereo unspecified)	none
Cc1ccc(C(=O)COC(=O)CN2C(=O)C3C4C=CC(C4)C3C2=O)cc1C (stereo unspecified)	none
CCOCCCn1c(=NC(=O)c2ccco2)c(C(=O)OCC)cc2c(=O)n3cccc(C)c3nc21	ABHD5 PLIN5 PPI 27.1 | ABHD5 PLIN5 conf inactive | HNF4 split-luc 30.1
Cc1cc(C)c2c(=O)n(CC(=O)Nc3cccc(F)c3)sc2n1	ABHD5 PLIN5 PPI 44 (no result: Rtt109 Vps75) | ABHD5 PLIN5 conf 41 | HNF4 split-luc 109
CCCOC(=O)CSc1nnc(-c2cc(OC)c(OC)c(OC)c2)o1	ABHD5 PLIN5 PPI 74.1 | ABHD5 PLIN5 conf inactive | HNF4 split-luc inactive
COc1ccc(CC(=O)NCCCc2ccccc2)cc1OC	none
CN(C)CCOc1ccc(/C(=C(/CCCl)c2ccccc2)c2ccccc2)cc1	ABHD5 PLIN5 PPI 45.6 | ABHD5 PLIN5 conf 74.7 | HNF4 split-luc 35.3
O=c1[nH]cnc2onc(-c3ccc(F)cc3)c12	none
O=C(COC(=O)c1ccc(S(=O)(=O)N2CCCC2)cc1)Nc1cccc(F)c1	none
C=CCn1c(N2CCN(c3ccc(OC)cc3)CC2)nc2c1c(=O)n(C)c(=O)n2C	none
CC1CC(C)CN(C(=O)c2ccc(-c3ccc([N+](=O)[O-])cc3)o2)C1 (stereo unspecified)	ABHD5 PLIN5 PPI 28.2, Myeloid diff 2 inconclusive | ABHD5 PLIN5 conf inactive | HNF4 split-luc inactive
Cc1ccc(-c2cc(C(=O)N/N=C/C(Br)=C/c3ccccc3)n[nH]2)o1	ABHD5 PLIN5 PPI 27 | ABHD5 PLIN5 conf inactive | HNF4 split-luc 39
C=CCN1C(=O)C(C)(C)N(C(C)=O)c2ccccc21	none
COC(=O)C/C=N/N=C1/NC(=O)/C(=C/C(=O)O)S1	ABHD5 PLIN5 PPI 25.8 | ABHD5 PLIN5 conf inactive | HNF4 split-luc 19.4
CCOc1ccc2cc(/C=C/C(=O)c3ccco3)c(Cl)nc2c1	ABHD5 PLIN5 PPI 25.3, Myeloid diff 2 active | ABHD5 PLIN5 conf 71.4 | HNF4 split-luc 56.1
O=C(COC(=O)c1ccc(F)c(S(=O)(=O)N2CCOCC2)c1)c1ccc(Cl)cc1	none
CCc1ccccc1NC(=O)C1=CC(c2cccs2)=NS(=O)(=O)N1C	none
COC(=O)c1sccc1NC(=O)CSc1ccccc1NS(=O)(=O)c1ccc(F)cc1	none
Cc1ccc(Cl)cc1NC(=O)C[n+]1ccc(Cc2ccc([N+](=O)[O-])cc2)cc1	ABHD5 PLIN5 PPI 24.2 | ABHD5 PLIN5 conf inactive | HNF4 split-luc inactive
CC(NC(=O)C1CCCN1S(=O)(=O)c1cccc2cccnc12)c1ccccc1 (stereo unspecified)	none
Cc1cc(C)n2c(SCCC(C)C)nnc2n1	none
Fc1ccc(C2=NN(c3ccccc3)C(c3ccco3)C2)cc1 (stereo unspecified)	none
COc1ccc(NC(=O)Nc2ccccc2C(N)=O)cc1	none (no result: Rtt109 Vps75)
O=C(CCn1nc(-c2ccccc2)ccc1=O)N1CCN(c2ccccc2)CC1	none
OC(c1ccc(F)cc1)c1ncc(-c2ccccc2Cl)[nH]1 (stereo unspecified)	none (no result: DAGLB inh, Rtt109 Vps75)
Cc1cccc(C)c1NC(=O)C(c1ccnc2ccccc12)n1c(=O)c(-c2ccco2)nc2ccccc21 (stereo unspecified)	ABHD5 PLIN5 PPI 44.9 (no result: Cardio protect, DAGLB inh, Rtt109 Vps75) | ABHD5 PLIN5 conf 51.6 | HNF4 split-luc 13.0
COc1cccc(N2[C@@H](CC(C)=O)c3ccc(/C=C/C(C)=O)cc3S2(=O)=O)c1	ABHD5 PLIN5 PPI 31.8 | ABHD5 PLIN5 conf 65.2 | HNF4 split-luc 57.0
CS(=O)(=O)N(CC(=O)NCCSCc1ccccc1Cl)c1ccccc1F	none
Cc1cc(CN(C)C(=O)CC2C(=O)NCCN2Cc2ccc(-c3ccccc3)cc2)on1 (stereo unspecified)	Myeloid diff 2 inconclusive
O=C(/C=C/c1ccccc1Cl)c1cccnc1	ABHD5 PLIN5 PPI 71.3 (no result: Myeloid diff 2) | ABHD5 PLIN5 conf 99.8 | HNF4 split-luc 102.2
Cc1ccc2nc(N(CCCN(C)C)C(=O)c3cc(-c4cccs4)nc4ccccc34)sc2c1	ABHD5 PLIN5 PPI 25.1 | ABHD5 PLIN5 conf inactive | HNF4 split-luc inactive
CCOC(=O)COc1ccc(Br)cc1/C=C\c1[nH]c(=O)[nH]c(=O)c1[N+](=O)[O-]	ABHD5 PLIN5 PPI 64.4 | ABHD5 PLIN5 conf 84.6 | HNF4 split-luc 94.1
C#CCOCCOCCOCCNc1nc(N2CCN(C(=O)CCCCCCCCCCNC(=O)Cn3cc(C[C@@H](C)O)nn3)CC2)nc(N2CCN(C(=O)CCCCCCCCCCNC(=O)[C@H](CCCCN)n3cc(CCCC(=O)O)nn3)CC2)n1	ABHD5 PLIN5 PPI 36.0 | ABHD5 PLIN5 conf inactive | HNF4 split-luc 13.5
COc1ccc2nc(NC(=O)CSc3nnc(C)n3N)sc2c1	none
O=S(=O)(Nc1cccc(S(=O)(=O)N2CCCC2)c1)c1ccc(Cl)cc1	none
C=CCc1cccc(C=Nc2c[nH]c(=O)[nH]c2=O)c1O	none
CSc1nnc(NC(=O)c2nc(S(=O)(=O)Cc3ccccc3F)ncc2Cl)s1	ABHD5 PLIN5 PPI 25.3 | ABHD5 PLIN5 conf 85.8 | HNF4 split-luc 55.4
CCCCCc1ccc(-c2ccc(OC)cc2)nc1	none
Cc1nc2ccc(C(=O)Nc3cccc(NS(C)(=O)=O)c3)cn2c1N(C)C(=O)CCc1ccccc1	none (no result: DAGLB inh, Rtt109 Vps75)
Cc1c(Cl)cccc1NC(CC(=O)c1ccccc1)C(=O)O (stereo unspecified)	ABHD5 PLIN5 PPI 83.7, Rtt109 Vps75 70.0 | ABHD5 PLIN5 conf 57.2 | HNF4 split-luc 107.8
Cc1ccc(Nc2ncc3c(=O)[nH][nH]c(=O)c3n2)cc1	none (no result: Rtt109 Vps75)
